Compound activity from PubChem.
PDI inh = PDI (human) enzyme inhibition | AID 588391 | PDI insulin aggregation turbidity, A650, 90 min | hit rate 0.052% among 350,000 | inhibition, % at 10 µM | P07237;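 active = mean inhibition across replicates of 30% or more, whatever share of single replicates reach that level; inconclusive = mean inhibition below 30% while every single replicate reaches 30%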
Efflux pump inh = inhibitors of Candida antifungal efflux pumps expressed in yeast | S. cerevisiae Candida pump triplex, Nile Red efflux | inhibition, % at 10 µM | hit rate 0.44% among 330,000 | AID 485275;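 active = plate passing quality check with inhibition over a set limit, or well fluorescence over plate mean plus 4 SD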;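 note: Nile Red retained in pooled yeast measured as flow cytometry median fluorescence; 0% = buffer negative control and 100% = Enniatin B positive control; higher means more Nile Red kept so more efflux inhibition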
PvdQ inh = blocks Pseudomonas aeruginosa PvdQ acylase activity; purified PvdQ acylase, fluorescence plate reader; inhibition, % at 10 µM; hit rate 0.063% among 340,000; in the data active = inhibition above about 30%, passing the limit was not always enough; inconclusive = no clear call, values can overlap the other calls;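 note: 0% = vehicle neutral wells and 100% = reference inhibitor wells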
ERp5 block = blocks human ERp5 reductase activity on insulin; hit rate 0.05% among 350,000; inhibition, % at 9.99 µM; ERp5 insulin aggregation, absorbance 650 nm, 90 min; AID 651711;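 active = mean replicate inhibition above about 25%, with every replicate also reaching it, limit read from the data, passing the limit was not always enough; inconclusive = only one of those two criteria met; inactive = neither criterion met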
Target sequence (Q15084 whole entry, looked up): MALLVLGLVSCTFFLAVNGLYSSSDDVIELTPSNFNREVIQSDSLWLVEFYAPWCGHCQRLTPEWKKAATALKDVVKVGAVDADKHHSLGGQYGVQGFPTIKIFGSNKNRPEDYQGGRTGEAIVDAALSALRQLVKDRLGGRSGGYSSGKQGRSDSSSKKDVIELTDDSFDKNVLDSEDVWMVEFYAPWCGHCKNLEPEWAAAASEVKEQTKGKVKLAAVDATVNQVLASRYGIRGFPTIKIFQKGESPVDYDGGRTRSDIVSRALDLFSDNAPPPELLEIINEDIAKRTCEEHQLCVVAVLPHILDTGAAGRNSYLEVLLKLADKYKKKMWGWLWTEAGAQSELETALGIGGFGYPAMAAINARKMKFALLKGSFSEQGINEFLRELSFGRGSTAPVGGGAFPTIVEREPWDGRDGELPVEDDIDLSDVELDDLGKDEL
Rtt109 Vps75 = C. albicans Rtt109 histone acetyltransferase inhibition; Q5AAJ8; purified Rtt109/Vps75, ThioGlo CoA-SH fluorescence, 4 h; inhibition, % at 34.9 µM; hit rate 0.16% among 330,000; AID 540336;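 active = inhibition of at least 50% in every replicate; inconclusive = best replicate reaches 50% inhibition but some replicates fall short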
Cmpd fluor yeast = compound fluorescence in yeast efflux pump counter-screen | shares compounds with Efflux pump inh | S. cerevisiae AD/pABC3, flow cytometry | fluorescence ratio to DMSO, % at 10 µM | hit rate 4% among 1,700 | AID 588517;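 active = fluorescence ratio to DMSO above its plate's cutoff, the plate mean ratio plus 5 SD, cut at about 210% in these data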;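 note: unstained yeast with no Nile Red so the signal is compound autofluorescence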
Mdr1 pump inh = inhibitors of Candida albicans Mdr1 efflux pump | shares compounds with Efflux pump inh | S. cerevisiae AD/CaMDR1, Nile Red efflux, flow cytometry | inhibition, % at 10 µM | hit rate 1% among 1,700 | AID 588518; in the data active = inhibition above about 26%;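 note: 0% = DMSO vehicle and 100% = reference inhibitor; higher means more Nile Red retained so more efflux inhibition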
Cdr2 pump inh = inhibitors of Candida albicans Cdr2 efflux pump; S. cerevisiae AD/CaCDR2, Nile Red retention, flow cytometry; AID 588520; hit rate 4% among 1,700; Nile Red retention ratio vs DMSO, % at 10 µM; shares compounds with Efflux pump inh; in the data active = Nile Red retention ratio vs DMSO above about 190%;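 note: higher ratio means more blocking of Cdr2 efflux of the dye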
Cdr1 pump inh = Candida Cdr1 efflux pump inhibition | shares compounds with Efflux pump inh | S. cerevisiae AD/CaCDR1, Nile Red efflux, flow cytometry | AID 588522 | inhibition, % at 10 µM | hit rate 1% among 1,700;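 active = inhibition above the screen-wide mean plus twice its standard deviation, cut at about 32% in these data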
Active calls of the source: *; ? = inconclusive; nt = no result given. Compounds with a hit are over-represented: about 0.54% of the library has one in this group of screens.

SMILES	PDI inh	Efflux pump inh	PvdQ inh	ERp5 block	Rtt109 Vps75	Cmpd fluor yeast	Mdr1 pump inh	Cdr2 pump inh	Cdr1 pump inh
O=C(Nc1ccc(C2=NCCN2)cc1)c1ccc(C(=O)Nc2ccc(C3=NCCN3)cc2)c([N+](=O)[O-])c1	-27	1.1*	-5	-2	8	95	0	89	0
CN(CC(=O)NC1CCCCC1)S(=O)(=O)c1ccc2c(c1)c(=O)n(C)c(=O)n2C	0	0	-8	4	20	nt	nt	nt	nt
COC(=O)c1ccc(OCC(=O)N2CCCc3ccccc32)cc1	2	2.8*	5	6	13	105	0	94	0
Cc1ccc(Cn2nnc3c(=O)[nH]c(C4CCN(S(=O)(=O)c5ccc(S(=O)(=O)NC6CC6)cc5)CC4)nc32)cc1	8	0	-5	-19	-5	nt	nt	nt	nt
CCOc1ccc(C2Nc3ccc4ccccc4c3-c3c2c(=O)oc2ccccc32)cc1 (stereo not given)	-6	0.6*	-5	nt	nt	118	0	107	1
O=C(COc1ccccc1)Nc1nnc(-c2ccccc2)o1	11	0	0	1	-13	nt	nt	nt	nt
O=C(CSc1nnc(Cc2cccs2)n1Cc1ccco1)Nc1ccc(Cl)cc1Cl	2	0	-12	nt	7	101	0	100	0
Cc1nn(C)cc1NC(=O)C[C@@H]1CC[C@H]2[C@H](COc3ccc(NC(=O)NC(C)C)cc3C(=O)N2C)O1	nt	nt	nt	-4	nt	nt	nt	nt	nt
COc1cccc(C#Cc2ccc([C@H]3[C@H]4CN(C(C)=O)CC(=O)N4[C@H]3CO)cc2)c1	nt	nt	nt	2	nt	nt	nt	nt	nt
CCCc1nnc(NC(=O)COc2ccc3c(c2)OCO3)s1	-3	93*	-6	3	-2	99	0	109	0
O=C(C[C@H]1C[C@H]2c3cc(NS(=O)(=O)c4ccccc4)ccc3O[C@H]2[C@H](CO)O1)NC1CCCC1	nt	nt	nt	-5	nt	nt	nt	nt	nt
COc1ccc(/C=C/C(=O)Nc2cc(S(=O)(=O)N3CCCCC3)ccc2N2CCCCC2)cc1OC	-3	0	-6	nt	0	nt	nt	nt	nt
C[C@@H]1CN([C@H](C)CO)C(=O)CCCn2nncc2CO[C@@H]1CN(C)Cc1ccc(C(=O)O)cc1	nt	nt	nt	-5	nt	nt	nt	nt	nt
CC(C)Sc1cc(N2CCCC2)nc(-c2ccc(F)cc2)n1	0	0	-7	nt	-8	nt	nt	nt	nt
Cc1cc2c3c(c1C)C1(C(=O)N3C(C)(C)CC2C)C(C#N)=C(N)Oc2n[nH]c(C)c21 (stereo not given)	-5	0	8	0	3	nt	nt	nt	nt
CCCCOc1ccc(NC2=NC3(CCCC3)N=C(N)N2)cc1	-4	0.6*	-9	nt	14	102	0	114	0
COCc1cn(CC[C@@H]2CC[C@H](NC(=O)Nc3ccc(OC)cc3)[C@H](CO)O2)nn1	nt	nt	nt	-5	nt	nt	nt	nt	nt
O=C(OCC(=O)c1ccccc1Cl)c1cnccn1	-5	14*	-11	nt	-4	100	0	114	0
CC(C)CCN1CCC(n2nccc2NC(=O)C2CCOC2)CC1 (stereo not given)	5	1.4*	-21	0	2	99	0	112	0
O=C(c1cnccn1)N1CC(=O)N2[C@H](CO)[C@H](c3ccc(C#CCc4ccccc4)cc3)[C@H]2C1	nt	nt	nt	-3	nt	nt	nt	nt	nt
CC(=O)N(\C=C/C=C/C=C1\Sc2ccccc2C1=O)c1ccccc1	8	5.7*	-1	3	-3	297*	0	149	0
CC(=O)Nc1sc2c(c1C(c1ccc(Cl)cc1)N1CCOCC1)CCCC2 (stereo not given)	-1	1.5*	-14	nt	2	106	0	112	0
Cc1cc(C(F)(F)F)cc(NNC(=O)NC(=O)c2ccccc2Cl)n1	1	0	nt	2	nt	nt	nt	nt	nt
CCn1ncc(/C=C/C(=O)c2ccccc2)c1C	0	11*	-15	nt	3	106	0	91	0
CC(C)Oc1ccc(-c2cc(C(=O)NCCN3CCOCC3)c3ccccc3n2)cc1	12	0	-15	nt	-12	96	0	103	0
SMILES	PDI inh	Efflux pump inh	PvdQ inh	ERp5 block	Rtt109 Vps75	Cmpd fluor yeast	Mdr1 pump inh	Cdr2 pump inh	Cdr1 pump inh
CC(C)CC#Cc1cnc2c(c1)C(=O)N([C@H](C)CO)C[C@H](C)[C@H](CN(C)Cc1ccccc1)O2	nt	nt	nt	-5	nt	nt	nt	nt	nt
CC(=O)c1c(N2CCN(Cc3ccccc3)CC2)[nH]c(-c2ccccc2)nc1=S	-4	0.5*	-10	nt	7	134	1	104	1
CC(=O)Nc1ccc(S(=O)(=O)N2CCN=C2SCc2ccc(F)cc2)cc1	3	1.4*	-11	0	-3	89	0	91	0
CCC1=NN2C(=N)/C(=C\c3ccc(SCc4ccco4)o3)C(=O)N=C2S1	-9	0	-3	nt	0	nt	nt	nt	nt
N#C/C(=C/c1ccc(Br)s1)C(=O)NCCc1c[nH]c2ccccc12	13	5.5*	-7	-3	19	111	0	91	0
Brc1ccc(-c2csc(NC3=NCCCCC3)n2)cc1	3	7.6*	-6	0	-12	113	1	107	0
O=C(CCc1ccccc1)Nc1cccc([N+](=O)[O-])c1	-2	0	-4	-5	nt	nt	nt	nt	nt
Cc1ccc(CN2C(=O)C(CC(C)C)Nc3ncnc(N4CCN(c5ccccc5)CC4)c32)cc1 (stereo not given)	2	0	-3	13	-10	109	0	117	0
CC(=O)c1ccc(NC(=O)c2ccc(NC(=O)c3ccco3)cc2)cc1	1	6.2*	9	nt	-5	92	0	106	0
O=C(Cc1ccccc1)N1CC2(C1)[C@H](c1ccccc1)[C@H](CO)N2C(=O)c1cccnc1	nt	nt	nt	5	nt	nt	nt	nt	nt
Cc1ccccc1OCc1nc2c3c(ncn2n1)-c1ccccc1CC31CCCC1	4	34*	-13	nt	0	89	0	102	0
Cc1ccc(S(=O)(=O)N2C[C@@H](O)COC[C@H]3O[C@H](CC(=O)N[C@H]4CCN(Cc5ccccc5)C4)CC[C@@H]32)cc1	nt	nt	nt	4	nt	nt	nt	nt	nt
O=C(C[C@@H]1CC[C@@H](NC(=O)Nc2cccc(F)c2)[C@H](CO)O1)NCC1CCCCC1	nt	nt	nt	-5	nt	nt	nt	nt	nt
BrC(=C\c1ccccc1)/C=N/Nc1nc2ccccc2[nH]1	-2	2.5*	-4	nt	8	94	0	104	0
C[C@H](CO)N1C[C@H](C)[C@@H](CN(C)CC2CC2)Oc2cc(-c3ccc(F)cc3)ccc2S1(=O)=O	nt	nt	nt	-5	nt	nt	nt	nt	nt
